Measured values as given in PubChem BioAssay (Tox21).
Results filed as inconclusive are left out. Active and inactive are the calls of the source. Unless noted, calls follow the shape of the dose curve; as a rule, active = well fitted curve in the direction sought with a large enough effect in the repeat runs; inconclusive = weak or mixed curves; inactive = no such curve, though single readings can be large; an effect the other way counts as inactive or inconclusive.

Assays:
[1] = qHTS assay for small molecules that induce genotoxicity in human embryonic kidney cells expressing luciferase-tagged ATAD5 (AID 651632); also: nearly all actives have a fitted effect of over 15% in size
How it was run: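 A rise in luciferase signal from ATAD5-tagged HEK293T cells marks genetic stress. Cells were exposed to compounds for 16 hr at 37C, 5% CO2, then luciferase was quantified after a 30 min room-temperature incubation with Amplite.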

[2] = qHTS assay for small molecule agonists of the p53 signaling pathway - cell viability (AID 651633; calls by dose curve; also: nearly all actives have a fitted effect of over 30% in size; also: potency is read from the fitted curve at half-maximal effect)
How it was run: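 p53RE-bla cells, seeded at 4,000 per well and rested 5 h at 37 C/5% CO2, received compounds in DMSO for 16 h at 37 C. CellTiter-Glo was then added, and luminescence was read after 30 min at room temperature to gauge cytotoxicity.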

[3] = qHTS assay for small molecules that induce genotoxicity in human embryonic kidney cells expressing luciferase-tagged ATAD5 - cell viability (AID 651634; calls by dose curve; also: nearly all actives have a fitted effect of over 25% in size; also: potency is read from the fitted curve at half-maximal effect)
How it was run: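 Cytotoxicity counter-readout: after 15.5 hr compound treatment at 37C, live-cell protease activity in ATAD5-luciferase HEK293T cells measured by CellTiter-Fluor fluorescence, 30 min development at 37C.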

[4] = qHTS assay for small molecule disruptors of the mitochondrial membrane potential - cell viability (AID 720634; calls by dose curve;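 also: human HepG2 liver cancer cells; nearly all actives have a fitted effect of over 20% in size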)
How it was run: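 Cytotoxicity was quantified from ATP content by CellTiter-Glo luminescence in the same wells as the MMP dye read-out. HepG2 (2,000 cells/well) were plated overnight and exposed to compounds for 1 hr at 37 C.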

[5] = qHTS assay to test for compound auto fluorescence at 590 nm (red) in HepG2 cells (AID 720674)
How it was run: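 Compound auto-fluorescence is scored relative to Rose Bengal sodium, measured at 540/590 nm in live HepG2 cultures after 1 hr compound contact (37 C, 5% CO2).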

[6] = qHTS assay to test for compound auto fluorescence at 460 nm (blue) in HEK293 cells (AID 720678)
How it was run: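 Measured: blue fluorescence (Ex 405/Em 460 nm) of compound-treated HEK293 cells, incubated overnight at 37C with 5% CO2 and scaled to triamterene equivalents.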

[7] = qHTS assay to test for compound auto fluorescence at 590 nm (red) in HEK293 cells (AID 720679)
How it was run: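 Using HEK293 cells at 2,000 per well, the screen added 23 nL of each compound after cell attachment and incubated overnight (37C, 5% CO2). The plate reader then captured red-label fluorescence, Ex/Em 540/590nm.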

[8] = qHTS assay to test for compound auto fluorescence at 535 nm (green) in HEK293 cells (AID 720680)
[9] = qHTS assay to test for compound auto fluorescence at 460 nm (blue) in HEK293 cell free culture (AID 720681)
How it was run: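 Test compounds were pinned into cell-free culture medium (DMEM with 10% FBS) and fluorescence was read directly at Ex/Em 405/460 nm. Signals were expressed as fluorescence equivalents of triamterene, with DMSO vehicle as control.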

[10] = qHTS assay to test for compound auto fluorescence at 535 nm (green) in HEK293 cell free culture (AID 720682)
How it was run: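 DMEM + 10% FBS, cell-free; cpd or DMSO pinned in; Ex485/Em535 read; output as fluorescein-equivalent signal.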

[11] = qHTS assay to test for compound auto fluorescence at 590 nm (red) in HEK293 cell free culture (AID 720683)
How it was run: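 Tox21 10K library compounds were pinned into cell-free DMEM with 10% FBS and fluorescence was read at excitation 540 nm. Activity is expressed as Rose Bengal sodium equivalency.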

[12] = qHTS assay to test for compound auto fluorescence at 590 nm (red) in HepG2 cell free culture (AID 720684)
How it was run: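 Ex 540 / Em 590 nm read of compound in cell-free MEM (10% FBS). Rose Bengal sodium reference.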

[13] = qHTS assay to test for compound auto fluorescence at 460 nm (blue) in HepG2 cell free culture (AID 720685)
How it was run: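 Cell-free plates of MEM plus 10% FBS received 23 nL compound or DMSO vehicle; blue-channel (405/460 nm) intensity scored against triamterene as reference fluorophore.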

[14] = qHTS assay to test for compound auto fluorescence at 535 nm (green) in HepG2 cell free culture (AID 720686)
[15] = qHTS assay to test for compound auto fluorescence at 460 nm (blue) in HepG2 cells (AID 720687)
How it was run: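 Cells (2,000/well in MEM with 10% FBS) attached overnight at 37 C, then were exposed to compound or DMSO for 1 hr at 37 C, 5% CO2. Fluorescence read at Ex/Em 405/460 nm, expressed as triamterene-equivalent signal.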

[16] = molecular target: Glucocorticoid receptor (Homo sapiens) (UniProt P04150); test: qHTS assay to identify small molecule agonists of the glucocorticoid receptor (GR) signaling pathway (AID 720691; active = well fitted activation curve with a large enough effect in the signal ratio in the repeat runs, not every such curve was filed as active; the % refers to the signal ratio); settings: GR-bla HeLa, beta-lactamase reporter ratio, 18 h; activation: at 62.4 µM (top of the series)
How it was run: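 Agonist-mode qHTS in HeLa cells stably expressing a glucocorticoid-response-element beta-lactamase reporter. Fluorescence intensity read with FRET substrate (2 h, room temperature) after 18 h compound treatment at 37 C.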

[17] = qHTS assay to test for compound auto fluorescence at 535 nm (green) in HepG2 cells (AID 720675)
[18] = molecular target: Glucocorticoid receptor (Homo sapiens) (UniProt P04150); test: qHTS assay to identify small molecule antagonists of the glucocorticoid receptor (GR) signaling pathway (AID 720692; active = well fitted inhibition curve with a large enough effect in the signal ratio in the repeat runs, not every such curve was filed as active; the % refers to the signal ratio; also: potency is read from the fitted curve at half-maximal effect)
How it was run: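 Inhibition of dexamethasone-driven (5 nM final) beta-lactamase expression was measured in GRE-reporter HeLa cells over 18 h at 37C. Fluorescence was read after 2 h with the B/G FRET substrate at room temperature.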

[19] = qHTS assay for small molecule disruptors of the mitochondrial membrane potential (AID 720635); also: potency is read from the fitted curve at half-maximal effect
How it was run: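 HepG2 cells (2,000/well) attached overnight at 37C, then took compound for 1 hr at 37C, 5% CO2. Mito-MPS dye was added for 30 min; fluorescence was read at 490/535 nm (monomers) and 540/590 nm (aggregates).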

Measured: Potency

Glucocorticoid receptor (Homo sapiens), sequence (P04150 whole entry, looked up): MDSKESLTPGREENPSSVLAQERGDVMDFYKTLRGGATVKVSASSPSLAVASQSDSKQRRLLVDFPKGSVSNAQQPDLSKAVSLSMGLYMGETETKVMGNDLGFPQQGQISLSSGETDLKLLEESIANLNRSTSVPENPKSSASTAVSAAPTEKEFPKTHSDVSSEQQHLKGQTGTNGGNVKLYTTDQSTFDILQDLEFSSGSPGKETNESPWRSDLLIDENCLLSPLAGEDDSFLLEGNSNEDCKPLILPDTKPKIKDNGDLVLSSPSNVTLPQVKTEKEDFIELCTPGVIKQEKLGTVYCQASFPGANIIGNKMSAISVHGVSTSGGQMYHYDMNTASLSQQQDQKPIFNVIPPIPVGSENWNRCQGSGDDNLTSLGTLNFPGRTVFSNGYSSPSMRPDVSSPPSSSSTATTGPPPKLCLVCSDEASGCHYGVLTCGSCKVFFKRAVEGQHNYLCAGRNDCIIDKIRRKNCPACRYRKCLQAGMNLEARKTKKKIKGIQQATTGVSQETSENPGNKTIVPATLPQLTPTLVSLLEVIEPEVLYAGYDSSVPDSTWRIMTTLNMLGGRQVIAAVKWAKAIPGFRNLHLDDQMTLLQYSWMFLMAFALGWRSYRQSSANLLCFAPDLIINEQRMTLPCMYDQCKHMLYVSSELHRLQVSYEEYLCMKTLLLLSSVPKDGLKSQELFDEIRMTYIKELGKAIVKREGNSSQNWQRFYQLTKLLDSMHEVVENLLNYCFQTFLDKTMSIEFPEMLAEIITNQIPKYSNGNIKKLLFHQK

C[N@+]12CCCC[C@@H]1CCC(=C(c1cccs1)c1cccs1)C2
inactive: [1] | [2] | [3] | [4] | [5] | [6] | [7] | [8] | [9] | [10] | [11] | [12] | [13] | [14] | [15] | [16]

CO[C@H]1C=CO[C@@]2(C)Oc3c(C)c(O)c4c(O)c(c(/C=N/N5CCN(C6CCCC6)CC5)c(O)c4c3C2=O)NC(=O)/C(C)=C\C=C[C@H](C)[C@H](O)[C@@H](C)[C@@H](O)[C@@H](C)[C@H](OC(C)=O)[C@@H]1C
active: [2] 26.6 µM | [3] 21.1 µM | [18] 21.3 µM
inactive: [1] | [5] | [17] | [6] | [7] | [8] | [9] | [10] | [11] | [12] | [13] | [14] | [15] | [16]

Cc1cc(C)c(NC(=O)C[C@H](CC(=O)O)c2cccc3ccccc23)c(C(=O)N2CCC3(CCCC3)CC2)c1
active: [18] 10.7 µM
inactive: [1] | [2] | [3] | [4] | [5] | [17] | [6] | [7] | [8] | [9] | [10] | [11] | [12] | [13] | [14] | [15] | [16]

CC1C(=O)CC2C3(C)CCC2(C(C)C(=O)O)C(=O)C13 (stereo not given)
inactive: [1] | [2] | [3] | [4] | [5] | [17] | [7] | [8] | [9] | [10] | [11] | [12] | [13] | [14] | [15] | [16] | [18]

CCCCCc1ccc(C)cc1O
inactive: [1] | [2] | [3] | [5] | [17] | [6] | [7] | [8] | [9] | [10] | [11] | [12] | [13] | [14] | [15] | [18]
active: [19] 10.6 µM

CC(C)N1CCN(c2ccc(OC[C@H]3CO[C@](Cn4cncn4)(c4ccc(Cl)cc4Cl)O3)cc2)CC1
active: [2] 11.4 µM
inactive: [1] | [3] | [4] | [5] | [17] | [7] | [8] | [9] | [10] | [11] | [12] | [13] | [14] | [15]

COC(=O)CC[C@H](N)C(=O)O
inactive: [1] | [2] | [3] | [4] | [5] | [17] | [6] | [7] | [8] | [9] | [10] | [11] | [12] | [13] | [14] | [15] | [18]

N[C@H](CCC(=O)O)C(=O)O
inactive: [1] | [2] | [3] | [4] | [5] | [17] | [6] | [7] | [8] | [9] | [10] | [11] | [12] | [14] | [15] | [16]

CN(C)CCCN1c2ccccc2C(C)(C)c2ccccc21
inactive: [1] | [2] | [3] | [4] | [5] | [6] | [7] | [8] | [9] | [10] | [11] | [12] | [14] | [15] | [16]

CN=C1C=CC(=C(c2ccc(N(C)C)cc2)c2ccc(N(C)C)cc2)C=C1
active: [2] 18.8 µM | [3] 4.73 µM
inactive: [1] | [5] | [17] | [6] | [7] | [8] | [9] | [10] | [11] | [12] | [13] | [14] | [15]

[O]=[Bi][O]C(=O)[O][Bi]=[O]
inactive: [1] | [2] | [3] | [4] | [5] | [6] | [7] | [8] | [9] | [10] | [11] | [12] | [13] | [14] | [15] | [16] | [18]

O=C(O)COc1ccc(CCNS(=O)(=O)c2ccccc2)s1
inactive: [1] | [2] | [3] | [4] | [5] | [17] | [6] | [7] | [8] | [9] | [10] | [11] | [12] | [13] | [14] | [15] | [16] | [18]

COc1ccc(C2(C#N)CCC(C(=O)O)CC2)cc1OC1CCCC1 (stereo not given)
inactive: [1] | [2] | [3] | [4] | [5] | [17] | [7] | [8] | [9] | [10] | [11] | [12] | [13] | [14] | [15] | [16] | [18]
